p53 reactivation: restores transcriptional activity of mutant p53 | H1299 p53-A138V BP100-luciferase reporter, luminescence, 24 h | Potency, µM (top dose mostly 92.2 µM), without a hit: top-dose activity change, positive = activation, actives largely listed as activators | 0.063% of 320,000 active; also: potency is read from the fitted curve at half-maximal effect; % of control where 0% means no effect; nearly all actives have a fitted effect of over 45% in size
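p53-null H1299 cells stably carrying temperature-sensitive p53-A138V and a BP100-luciferase reporter were pinned with compounds (4-point, 1:5 series) and held 24 hrs at 37 deg C. Luminescence was read 10 min after detection reagent.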
RORgamma inh: inhibitors of mouse ROR gamma transcriptional activity. Drosophila S2 Gal4-RORgamma UAS-luciferase reporter, 20 h. Potency, µM (highest dose often 53.6 µM), without a hit: top-dose activity change, negative = inhibition, usual class: inhibitors. 5.4% of 310,000 active. AID 2551; also: potency is read from the fitted curve at half-maximal effect; % is scaled to controls: 0 for no effect and ±100 for the full control effect; nearly all actives have a fitted effect of over 60% in size
Target sequence (P51450 whole entry, looked up, the tested form may be a part): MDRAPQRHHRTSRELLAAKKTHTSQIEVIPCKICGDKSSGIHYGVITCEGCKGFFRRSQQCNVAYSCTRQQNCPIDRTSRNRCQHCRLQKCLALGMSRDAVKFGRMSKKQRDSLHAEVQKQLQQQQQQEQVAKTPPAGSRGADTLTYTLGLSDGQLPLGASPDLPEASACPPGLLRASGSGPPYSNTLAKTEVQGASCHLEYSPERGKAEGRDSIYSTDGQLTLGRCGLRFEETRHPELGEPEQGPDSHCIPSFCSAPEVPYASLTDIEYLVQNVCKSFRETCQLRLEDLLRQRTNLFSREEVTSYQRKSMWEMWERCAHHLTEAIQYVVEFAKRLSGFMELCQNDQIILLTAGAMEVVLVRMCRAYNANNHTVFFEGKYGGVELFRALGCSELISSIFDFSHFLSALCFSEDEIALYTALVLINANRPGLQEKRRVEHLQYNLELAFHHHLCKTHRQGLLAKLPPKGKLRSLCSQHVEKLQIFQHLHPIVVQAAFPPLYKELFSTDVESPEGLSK
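ROR gamma transcriptional activity was tracked as Gal4-UAS luciferase output in stably transfected Drosophila Schneider cells, with compound added 1 hr before 700 uM copper sulfate induction and a 20 hr ambient-temperature incubation.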
Six1-Eya2 blk: inhibitors of human Six1/Eya2 interaction; Q15475+O00167; AlphaScreen GST-Six1/His-Eya2 binding, biochemical; hits give low values; activity change, % (no concentration beside the values); 0.56% of 360,000 active; in the data active = activity change below about -65%; inconclusive = mostly about -30% to -63%; also: % is scaled to controls: 0 for no effect and ±100 for the full control effect
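Homogeneous AlphaScreen proximity assay pairing GST-Six1 with His-tagged Eya2 (added as 5X mix: 250 nM and 500 nM) in 50 mM Tris pH 8.0, 300 mM NaCl, 1 mM TCEP. Glutathione donor and nickel acceptor beads; 1 h, 37 °C, dark.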
VP16 counter: inhibits Gal4-VP16 luciferase reporter, ROR gamma counter-screen; Drosophila S2 Gal4-VP16 UAS-luciferase, luminescence, 20 h; Potency, µM (highest dose often 53.6 µM), without a hit: at the top dose activity, negative = inhibition, hits mostly inhibitors; 3.5% of 310,000 active;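 also: Gal4-VP16 expression switched on by copper sulfate through the metallothionein promoter; potency is read from the fitted curve at half-maximal effect; % is scaled to controls: 0 for no effect and ±100 for the full control effect; nearly all actives have a fitted effect of over 50% in size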
CtBP-E1A blk: inhibitors of CtBP/E1A interaction | AlphaScreen GST-E1A/His-CtBP binding, 1536-well; hits give low values | activity change, % (no concentration beside the values) | 0.49% of 340,000 active | AID 651724; in the data active = activity change below about -65%; inconclusive = mostly about -30% to -63%; also: % is scaled to controls: 0 for no effect and ±100 for the full control effect
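Homogeneous bead-based format: GST-tagged E1A captured on glutathione donor beads, His-tagged CtBP on nickel acceptor beads; compounds precede bead addition by 2 h at 37 °C.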
Starred values were filed as active, the others as inactive; ? = inconclusive; nt = no result given; ! = a repeat was not active. In the library only some 5.4% were active in any assay of this set; here they are far more common. Unless noted, calls follow the shape of the dose curve; as a rule, active = well fitted curve in the direction sought with a large enough effect; inconclusive = small, poorly fitted or top-dose-only effect, or another doubt; inactive = no such curve, though single readings can be large; an effect the other way counts as inactive or inconclusive.

SMILES | p53 reactivation | RORgamma inh | Six1-Eya2 blk | VP16 counter | CtBP-E1A blk
COCCn1c(=O)c(-c2cccs2)nc2cnc(Oc3ccccc3)nc21 | nt | 21% | nt | 0% | nt
S=C(Nc1ccc(Oc2ccccc2)cc1)N1CCN(c2ccccn2)CC1 | -11% | 11µM* | 0 | ? | -8
CN(C)CCCN1C(=O)c2cccc3c([N+](=O)[O-])ccc(c23)C1=O | -30% | 1.4µM* | -9 | 1.1µM* | -12
CCc1c(C)nc2c(-c3ccccc3)c[nH]n2c1=O | nt | nt | -10 | nt | -19
Cc1ccc(NC2CCCN(C(=O)c3cc4ncccn4n3)C2)cc1C (configuration not stated) | 5% | -15% | 2 | 1% | 1
Cc1ccc(N2NC(=O)/C(=C/c3ccc(-c4ccc(Cl)c(C(=O)O)c4)o3)C2=O)cc1C | 5% | 22% | 6 | 0% | 4
CO/N=C/c1ccc(N2CCN(C(=O)c3ccc(F)cc3)CC2)c([N+](=O)[O-])c1 | -4% | ? | -18 | 8.9µM* | -27
Cc1sc(NC(=O)C2=COCCO2)nc1-c1ccc(F)cc1 | 15% | nt | 9 | nt | -17
NNC(=O)c1cc(-c2ccc(O)cc2)nc2ccc(Br)cc12 | -2% | 13µM* | -4 | ? | nt
CCCCCCOc1ccc(C(=N)N(CCCC)CCCC)c2ccccc12 | nt | ? | nt | 22µM* | nt
c1ccc(OCc2nnc(-c3ccccc3)o2)cc1 | 4% | 5% | 28 | 5% | 2
CCCOC(=S)Nc1ccccc1 | 3% | 11µM* | 3 | -20% | 10
O=C(N/N=C/C=C/c1ccccc1)c1ccncc1 | 16% | 2.8µM* | -11 | 7.1µM* | -12
Nc1nnnn1CC(=O)N/N=C/c1cc([N+](=O)[O-])ccc1O | -6% | 27% | -87* | -1% | -81*
c1ccc(CSc2ncnc3sccc23)cc1 | 9% | ? | 28 | 29% | 46
COc1ccccc1CN1CCCC2(CCN(S(=O)(=O)c3ccccc3)CC2)C1 | nt | -21% | nt | -10% | nt
Cc1nn(-c2ccc(NC(=O)c3ccncc3)cc2)c(C)c1Cl | -36% | ? | 6 | 7.9µM* | -5
Cc1ccc(NC(=S)NNC(=S)Nc2cccc(C(F)(F)F)c2)cc1 | -1% | -1% | 1 | -6% | 3
CO[C@H](C(=O)[C@@H](O)[C@@H](C)O)C1Cc2cc3cc(O[C@H]4C[C@@H](O[C@H]5C[C@@H](O)[C@H](O)[C@@H](C)O5)[C@@H](O)[C@@H](C)O4)c(C)c(O)c3c(O)c2C(=O)[C@H]1O[C@H]1C[C@@H](O[C@H]2C[C@@H](O[C@H]3C[C@](C)(O)[C@H](O)[C@@H](C)O3)[C@H](O)[C@@H](C)O2)[C@H](O)[C@@H](C)O1 (some centres not stated) | nt | 0.63µM* | nt | 0.5µM* | nt
CCOc1ccc2c(c1)[nH]c(=S)n2C | -7% | 8.9µM* | 4 | ? | 1
S=C(NCCc1ccccc1)Nc1cccc2cnccc12 | 2% | 5µM* | 0 | 4.5µM* | 3
COc1c(O)ccc(/C=N\NC(=O)c2ccc3c(c2)OCO3)c1[N+](=O)[O-] | nt | 10µM* | -2 | ? | nt
O=C(Oc1ccc(N(Cc2cccs2)C2=NS(=O)(=O)c3ccccc32)cc1)c1ccccc1F | 0% | -3% | 6 | 12% | 0
CN(C)S(=O)(=O)c1cccc(NC(=S)N2CCc3ccccc32)c1 | 7% | 14µM* | 0 | ? | -5
CC1=NN(c2ccccc2)C(=O)C1C(=O)c1ccc(Cl)cc1 (configuration not stated) | 2% | 11µM* | 2 | ? | 25
SMILES | p53 reactivation | RORgamma inh | Six1-Eya2 blk | VP16 counter | CtBP-E1A blk
Cc1ccc(NC(=O)c2nc[nH]c2C(=O)N2CCN(c3ccccc3)CC2)cc1 | 3% | 4.5µM* | -6 | 13µM* | 0
O=C(N/N=C/c1nn(-c2ccccc2)cc1-c1ccccc1)c1ccncc1 | ? | 1.6µM* | -11 | 3.2µM* | 4
Cc1ccccc1NC(=S)Nc1cccc2cnccc12 | 5% | 10µM* | 7 | -11% | -1
C/C=C(/CC[C@@H](C)[C@H]1CCC2C3=CC[C@H]4[C@H](C)[C@@H](O)CC[C@]4(C)C3CC[C@@]21C)C(C)C (some centres not stated) | nt | -22% | nt | -4% | nt
CCCCC1CCC(c2nc(-c3ccccn3)no2)CC1 (configuration not stated) | 19% | ? | 52 | 13µM* | 60
COc1ccccc1NS(=O)(=O)c1cc(NC(=O)c2ccncc2)ccc1N1CCCC1 | -5% | 1% | -22 | -16% | 14
O=C(Nc1ccc(Cl)c(S(=O)(=O)N2CCOCC2)c1)c1ccncc1 | -4% | nt | -4 | nt | -20
Cn1c(=S)[nH]c2ccccc21 | -3% | 13µM* | -1 | ? | 5
COc1cc(Cl)ccc1NC(=S)N(CCN(C)C)C(C)c1ccncc1 (configuration not stated) | -4% | -16% | -20 | 8% | nt
O=Nc1c2cc(-c3ccccc3)[nH]nc-2c2ccccc12 | -1% | -5% | -1 | 1% | nt
COc1ccc(CCn2c(=N)c(C(=O)NCc3ccco3)cc3c(=O)n4ccccc4nc32)cc1OC | nt | nt | -74* | nt | nt
COc1ccc(-n2c(=O)c(C)nc3cnc(Nc4ccccc4)nc32)cc1 | nt | 44% | nt | -6% | nt
CCn1c(COc2ccccc2C)nnc1SCC(=O)CC(=O)Nc1ccccc1OC | -8% | 10µM* | -1 | 13µM* | -4
Cc1ccc(Oc2c(C(N)=O)cc([N+](=O)[O-])cc2[N+](=O)[O-])cc1 | -30% | 2.8µM* | 6 | 2.5µM* | 3
C=CCn1c(Sc2ncc([N+](=O)[O-])s2)n[nH]c1=O | -10% | 4.5µM* | ? | 4µM* | -5
O=C(NC(=S)N1CCN(C/C=C/c2ccccc2)CC1)c1ccc(Cl)nc1 | -6% | 0.11µM* | -10 | 0.32µM* | 0
CC(C)C(C(=O)Nc1ccncc1)c1ccc(Cl)cc1 (configuration not stated) | -5% | 13% | -1 | ? | -4
CCNc1ncc2nc(C)c(=O)n(C)c2n1 | nt | 3% | nt | -3% | nt
Cc1ccc2c(c1)N(CCC(=O)NC1CCCCC1C)C(=O)CO2 (configuration not stated) | 0% | -6% | 4 | -13% | -8
Cc1cccc(NC(=O)CN(C)C(C)C(=O)Nc2ccc(S(=O)(=O)N3CCCC3)cc2)c1C (configuration not stated) | 1% | nt | 7 | nt | 2
O=C(NCCN1CCOCC1)C1CCN(c2ncnc3c2sc2cccc(F)c23)CC1 | -5% | 2% | 0 | 14µM* | -1
O=C(c1ccco1)N1CCC2(CC1)CCN(c1ccncc1)CC2 | nt | 11% | nt | 1% | nt
O=C(N/N=C/c1ccc(-c2cccc([N+](=O)[O-])c2)o1)c1ccccc1O | 3% | 3.2µM* | -11 | 2.2µM* | -11
S=C(Nc1cccc(Cl)c1)N1CCN(Cc2ccccc2)CC1 | 26% | 10µM* | -13 | ? | 2
O=C1NCCCC1C(=O)N/N=C/c1ccccc1[N+](=O)[O-] (configuration not stated) | 4% | 17% | -5 | 17% | -1
CC(C)CCC[C@](C)(O)c1ccc(C(=O)O)cc1O | nt | nt | 0 | nt | 6
CNC(=S)NNC(=O)c1ccccc1Br | 3% | 13µM* | -10 | ? | -24
O=C(Cn1cc([N+](=O)[O-])nc1[N+](=O)[O-])N1CCN(c2ccccc2)CC1 | -12% | 5.6µM* | 10 | ? | 3

From PubChem
